Rows were chosen to be rich in hits. Some 1.8% of all compounds tested hit in one or more screens of this group.
GRK2 aptamer HTS: blocks RNA aptamer binding to human GRK2; inhibition of aptamer binding, % at 10 µM; P25098; bead flow cytometry, FAM-aptamer displacement from GRK2; hit rate 0.59% among 330,000;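 active = inhibition of aptamer binding above 40%, roughly 3 SD of noise, on plates passing a quality check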;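 note: median bead fluorescence of bound FAM aptamer so fluorescent compounds give negative values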
Target sequence (P25098 whole entry, looked up): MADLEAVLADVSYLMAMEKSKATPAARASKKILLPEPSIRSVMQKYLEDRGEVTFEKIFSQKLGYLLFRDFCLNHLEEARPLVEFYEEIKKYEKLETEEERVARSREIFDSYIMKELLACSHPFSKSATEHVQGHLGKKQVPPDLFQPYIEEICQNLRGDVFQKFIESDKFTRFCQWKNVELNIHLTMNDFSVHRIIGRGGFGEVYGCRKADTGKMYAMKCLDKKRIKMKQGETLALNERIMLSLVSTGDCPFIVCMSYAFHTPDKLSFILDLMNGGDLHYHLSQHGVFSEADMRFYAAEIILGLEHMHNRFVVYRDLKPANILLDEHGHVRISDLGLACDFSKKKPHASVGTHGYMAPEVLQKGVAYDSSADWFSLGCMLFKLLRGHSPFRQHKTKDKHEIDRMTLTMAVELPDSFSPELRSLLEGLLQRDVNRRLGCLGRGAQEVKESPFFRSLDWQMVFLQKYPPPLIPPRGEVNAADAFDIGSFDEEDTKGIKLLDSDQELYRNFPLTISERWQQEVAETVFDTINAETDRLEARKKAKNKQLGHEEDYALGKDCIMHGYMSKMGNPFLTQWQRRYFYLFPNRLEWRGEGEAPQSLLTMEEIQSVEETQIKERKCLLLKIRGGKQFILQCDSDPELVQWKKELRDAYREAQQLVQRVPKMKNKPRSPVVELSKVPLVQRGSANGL
HDAC3 inh: blocks human histone deacetylase 3. recombinant HDAC3, fluorogenic peptide/trypsin coupled, fluorescence. inhibition, % at 8.3 µM. hit rate 0.15% among 320,000. O15379; in the data active = inhibition above about 26%, passing the limit was not always enough; inconclusive = no clear call, values can overlap the other calls
VLA-4 inh: inhibition in a human VLA-4 binding assay | hit rate 0.2% among 330,000 | P13612 | VLA-4 expressing cells, ligand binding flow cytometry | AID 2557 | inhibition, % (about 7 µM as worked out from the volumes in the protocol)
LANA-H2B inh: blocks KSHV LANA binding to histone H2A/H2B. hit rate 0.6% among 320,000. cell-free LANA-H2A/H2B peptide, fluorescence polarization. AID 2629. Q9QR71. inhibition, % (concentration not given with the values); in the data active = inhibition mostly above about 10%, no sharp cut-off; inactive = mostly below about 6.7%
PKD1 kinase inh: inhibitors of human PKD1 kinase | inhibition, % (no concentration beside the values) | PKD1 kinase fluorescence polarization assay | hit rate 0.056% among 200,000
DSG3 Ab inh: inhibitors of pemphigus antibody binding to human desmoglein-3. P32926. DSG3-coupled beads, scFv-anti-DSG3-GFP binding, flow cytometry; active compounds read low. binding (percent of control), % at 10 µM. hit rate 0.48% among 310,000. AID 588358;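 active = binding more than 3 SD below its plate's average and above zero; inconclusive = below that plate limit but binding exactly zero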;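 note: hits lower antibody fragment binding to DSG3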
GRK2 inh confirm: confirmation of human GRK2 inhibitors displacing RNA aptamer; shares compounds with GRK2 aptamer HTS; bead-bound GRK2, FAM-aptamer displacement, flow cytometry; aptamer displacement, % at 10 µM; hit rate 4% among 2,000; AID 504451;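 active = aptamer displacement above 40%, near three times the noise of non-fluorescent compounds, on plates passing quality checks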;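 note: negative values mostly reflect intrinsic compound fluorescence rather than true enhancement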
Aptamer quench SP: counter-screen for GRK2 aptamer inhibitors: fluorescent aptamer quenchers; shares compounds with GRK2 aptamer HTS; fluorescence response (% of DMSO), % at 10 µM; Carboxyfluorescein RNA aptamer on beads, flow cytometry quenching; active compounds read low; AID 504580; 2,000 tested, under 10 active;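 active = compounds that quench the bead-bound fluorescent RNA probe, cutting fluorescence to under half of the solvent control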;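 note: counterscreen run without GRK2 so only probe quenching by compound is measured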
GRK2 confirm 2: confirmation of human GRK2 inhibitors binding RNA aptamer site; shares compounds with GRK2 aptamer HTS; bead-bound GRK2, FAM-aptamer displacement, flow cytometry; inhibition of aptamer binding, % at 10 µM; 360 tested, under 10 active;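 active = inhibition of aptamer binding above 40%, about triple the noise seen with nonglowing compounds, on plates passing quality control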;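 note: negative values mostly come from compounds that fluoresce themselves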
FAM quench SP: quenches fluorescent RNA aptamer, GRK2 hit artifact. carboxyfluorescein RNA aptamer beads, flow cytometry quenching; active compounds read low. 360 tested, under 10 active. AID 588494. shares compounds with GRK2 aptamer HTS. fluorescence response vs DMSO, % at 10 µM;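 active = response vs DMSO under 50%, meaning signal dropped by over half, treated as fluorescence quencher; inconclusive = no clear call, values can overlap the other calls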;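 note: labelled aptamer on streptavidin beads without GRK2 as a quench counter-screen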
Large screens that a line does not name were inactive (follow-up assays come after a bar, where shown). Cut-off read from the data, not from the text of the source, unless noted: active = inhibition above about 50%; inactive = the rest.

CCN1CCN(c2cc(C)c3cc(NC(=S)N(C)Cc4ccccc4)ccc3n2)CC1	none (no result: PKD1 kinase inh) | GRK2 inh confirm inactive | Aptamer quench SP inactive
COc1cc(-c2nc(C(=O)NCC3CCCO3)cc3c2[nH]c2ccccc23)cc(OC)c1OC (stereo unspecified)	none (no result: PKD1 kinase inh)
C=CCNC(=O)c1onc(CSc2ccc(F)c(F)c2)c1C(=O)NCC=C	GRK2 aptamer HTS 53 (no result: PKD1 kinase inh) | GRK2 inh confirm inactive | Aptamer quench SP inactive
CCN(CC(=O)Nc1c(F)cccc1F)C(=O)/C=C/c1ccc2ccccc2n1	GRK2 aptamer HTS 94, DSG3 Ab inh 77 (no result: PKD1 kinase inh) | GRK2 inh confirm inactive | Aptamer quench SP inactive
CCC(=O)c1ccc(CCCCCC(=O)O)s1	none
CC(Oc1ccccc1Cl)C(=O)N1CCOCC1 (stereo unspecified)	GRK2 aptamer HTS 43 | GRK2 confirm 2 inactive | FAM quench SP inactive
CS(=O)(=O)N1CCc2cc(S(=O)(=O)Nc3ccc4c(c3)OCCO4)ccc21	none
COc1ccc(C(=O)NCC(C)(C)SCc2c(C)cc(C)cc2C)cc1	GRK2 aptamer HTS 50.0 | GRK2 inh confirm inactive | Aptamer quench SP inactive
O=c1[nH]c(C2CCN(S(=O)(=O)c3ccccc3)CC2)nc2c1nnn2Cc1ccc2c(c1)OCCO2	none (no result: PKD1 kinase inh)
C=CCN1C(=O)C(CC(=O)O)S/C1=N/N=C/c1ccc(N(CC)CC)cc1 (stereo unspecified)	none (no result: LANA-H2B inh, PKD1 kinase inh)
CCN(CC)CCCNc1nc(SC)nc2sc3c(c12)CCN(C)C3	none (no result: PKD1 kinase inh, DSG3 Ab inh)
Cc1cc(C)n2nc(C(=O)N3CCCC(Nc4ccc(F)c(F)c4)C3)cc2n1 (stereo unspecified)	GRK2 aptamer HTS 85 (no result: PKD1 kinase inh) | GRK2 confirm 2 inactive | FAM quench SP inactive
CN(C)C(=O)CCc1ccc2c3c([nH]c2c1)[C@]1(C)[C@@H](C(=O)N2CCCCC2)C[C@H](CC(=O)NCc2ccco2)C(=O)N1CC3	none (no result: HDAC3 inh, VLA-4 inh, LANA-H2B inh, PKD1 kinase inh)
CCc1ccc(N=C2NC(=O)/C(=C/c3cc(OC)c(OC)c(OC)c3)S2)cc1	none (no result: PKD1 kinase inh)
Nc1nc(COC(=O)C2CC(=O)N(CCc3ccccc3)C2)nc(Nc2ccccc2)n1 (stereo unspecified)	none (no result: PKD1 kinase inh, DSG3 Ab inh)
CCn1cc([N+](=O)[O-])c(=O)c2cc(F)c(N3CCOCC3)cc21	GRK2 aptamer HTS 64 (no result: PKD1 kinase inh) | GRK2 inh confirm inactive | Aptamer quench SP inactive
Cc1oc2c(c1C(=O)O)C(=O)c1ccccc1C2=O	none
COc1cc(C)c2c(c1C=O)Oc1c(c(C)c(O)c3c1C(O)OC3=O)OC2=O (stereo unspecified)	GRK2 aptamer HTS 66 | GRK2 inh confirm inactive | Aptamer quench SP inactive
CC(=O)NC1C(=O)N(CCN2CCOCC2)c2ccc(Cl)cc21 (stereo unspecified)	GRK2 aptamer HTS 98 (no result: PKD1 kinase inh) | GRK2 inh confirm inactive | Aptamer quench SP inactive
CC(=O)Nc1ccc2nc3c(=O)n(C)c(=O)n(C)c3nc2c1	GRK2 aptamer HTS 42.0 (no result: PKD1 kinase inh, DSG3 Ab inh) | GRK2 inh confirm inactive | Aptamer quench SP inactive
O=C1CN(C(=O)c2ccccc2F)c2ccccc2N1	GRK2 aptamer HTS 48.0 | GRK2 inh confirm inactive | Aptamer quench SP inactive
CC(=O)Nc1ccc(-n2nnnc2SCC(=O)NC2CCCC2)cc1	none (no result: PKD1 kinase inh)
Cc1ccc(Cn2c(SC3CCOC3=O)nc3ccccc3c2=O)cc1 (stereo unspecified)	GRK2 aptamer HTS 43 | GRK2 confirm 2 inactive | FAM quench SP inactive
Cn1c(-c2ccc3nc(N)sc3c2)nc2cc(N)ccc21	GRK2 aptamer HTS 52 | GRK2 inh confirm inactive | Aptamer quench SP inactive
NC(=O)[C@@H]1CCCNc2c(I)cc([N+](=O)[O-])cc2C(=O)N[C@@H](CCC(=O)O)C(=O)N[C@@H](CO)C(=O)N1	GRK2 aptamer HTS 88 | GRK2 inh confirm inactive | Aptamer quench SP inactive
C/C=C\C=C/C(=O)Nc1cccc(C2=NOC3(C2)C[C@@H](C(N)=O)N(C(=O)COc2ccc(Cl)cc2)C3)c1 (stereo partly specified)	none (no result: PKD1 kinase inh)
Cc1ccc(NC(=O)CN(C)C(=O)c2cccc(S(=O)(=O)NCc3ccccc3)c2)cc1	GRK2 aptamer HTS 91 (no result: PKD1 kinase inh) | GRK2 inh confirm inactive | Aptamer quench SP inactive
Cc1cnc(C(=O)OCC(=O)c2ccc(C)s2)cn1	GRK2 aptamer HTS 45 (no result: PKD1 kinase inh) | GRK2 inh confirm inactive | Aptamer quench SP inactive
CC(C)(C)c1ccc(C2C3=C(CCCC3=O)NC3=C2C(=O)c2ccccc23)cc1 (stereo unspecified)	GRK2 aptamer HTS 51 | GRK2 inh confirm inactive | Aptamer quench SP inactive
CCCCn1c(CNC(=O)C(C)(C)C)nc2ccccc21	GRK2 aptamer HTS 83, HDAC3 inh inconclusive | GRK2 inh confirm inactive | Aptamer quench SP inactive
O=C(c1ccc(F)cc1F)N1CCN(c2ncccn2)CC1	none
NC(=O)CSc1nnc(-c2ccc(S(=O)(=O)N3CCCC3)cc2)o1	GRK2 aptamer HTS 45 | GRK2 inh confirm inactive | Aptamer quench SP inactive
CC(NC(=O)COC(=O)c1ccccc1F)C1CC2CCC1C2 (stereo unspecified)	none (no result: PKD1 kinase inh, DSG3 Ab inh)
Cc1cnc(C(=O)OCC(=O)Nc2ccccc2-c2ccccc2)cn1	none (no result: PKD1 kinase inh)
Cc1cc(C)c(S(=O)(=O)N2CCCOC2CNC(=O)C(=O)NCc2cccs2)c(C)c1 (stereo unspecified)	none
Cc1ccccc1NS(=O)(=O)c1cc(C(=O)Nc2cccc(N(C)S(C)(=O)=O)c2)ccc1C	none | GRK2 inh confirm inactive | Aptamer quench SP inactive
COc1cc([C@@H]2C[C@H]3CN(c4ccccc4)C(=O)[C@]34CCCN24)cc(OC)c1OC	none
O=C(NCCc1ccco1)C(=O)NCC1OCCCN1S(=O)(=O)c1ccc(Cl)cc1 (stereo unspecified)	none (no result: PKD1 kinase inh, DSG3 Ab inh)
Nc1c(C(=O)NCCc2ccccc2)nnn1Cc1ccc(Cl)cc1	none
CCc1nc2ccccc2c(=O)n1/N=C/c1ccc(OC)cc1	none (no result: PKD1 kinase inh)
CCCn1c2ccccc2c2cnn(CC(=O)NCCCN3CCCC(C)C3)c(=O)c21 (stereo unspecified)	none (no result: PKD1 kinase inh)
Cc1ccc(F)c([C@H]2[C@@H]3C=CCC[C@@]3(C)C(=O)N2Cc2ccccc2)c1	none (no result: PKD1 kinase inh)
N#Cc1c(-c2ccccc2)cc(-c2ccccc2)[nH]c1=O	GRK2 aptamer HTS 60.0 (no result: PKD1 kinase inh) | GRK2 confirm 2 inactive | FAM quench SP inactive
CC1(C(=O)O)CCC(C(=O)Nc2ccc(OC(F)(F)Cl)cc2)C1(C)C (stereo unspecified)	none (no result: PKD1 kinase inh)
O=C(O)CCc1nn2c3ccccc3n(Cc3ccccc3F)c2nc1=O	none
Cc1ccc(-c2ccc(C#N)c(=O)n2CC(=O)N(C)C)cc1	none (no result: PKD1 kinase inh)

Bioassay records: PubChem, several laboratories
